# Compound activity (PubChem)
# Shown are actives, neighbours in structure and some others; about 2% of the full set was active somewhere.
# BJeLR lethal: MLPCN primary cell-based screen for lethality selective to Ras in HRASV12 cells. BJeLR (HRASV12) viability, CellTiter-Glo ATP luminescence, 48 h. inhibition, % (test concentration not listed). hit rate 0.17% among 300,000. AID 1554, 2009; in the data active = inhibition above about 50%
# PrPC surface inh: inhibitors of human cell surface prion protein PrPC, primary screen, cell-based, TR-FRET. TR-FRET read-out. Major prion protein (Homo sapiens), P04156. hit rate 0.43% among 370,000. inhibition, % at 13.8 µM; in the data active = inhibition above about 24%; also: 0% = median of the test wells and 100% = reference compound wells
# CCHFV vOTU inh: CCHFV vOTU protease inhibitors, primary screen, biochemical, Pep-AMC substrate, fluorescence; hit rate 0.55% among 370,000; inhibition, % at 11.5 µM; AID 651958, 2012; Crimean-Congo hemorrhagic fever virus L polyprotein viral ovarian tumor (vOTU) protease …; in the data active = inhibition above about 30%; also: 0% = vehicle wells with enzyme and 100% = no enzyme wells
# PfHsp40 yeast: rescue of yeast from PfHsp40 toxicity, primary screen, S. cerevisiae, ATP luminescence; S. cerevisiae expressing PfHsp40, growth rescue; growth rescue, % at 12.5 µM; hit rate 0.68% among 340,000; in the data active = growth rescue above about 28%, passing the limit was not always enough;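 also: yeast W303a lacking pdr1 and pdr3 grown in galactose medium; growth measured after three days at 30 °C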
# Y pestis TopoI: Yersinia pestis topoisomerase I inhibitors, primary screen, biochemical, cleavage product accumulation, plate reader, single point. DNA topoisomerase I (Yersinia pestis CO92). Y. pestis Topo-I cleavage product accumulation. activity, % at 10 µM. hit rate 0.064% among 360,000. AID 504884, 2011; in the data active = activity above about 50%, passing the limit was not always enough
# PrP 5UTR inh: inhibition of PrP 5' UTR reporter expression. cell-based PrP 5' UTR mRNA reporter, plate reader. inhibition, % (no concentration beside the values). hit rate 0.35% among 340,000; in the data active = inhibition above about 52%; also: 0 = median of the neutral control wells
# Active calls of the source: *; · = no result shown.
SMILES,BJeLR lethal,PrPC surface inh,CCHFV vOTU inh,PfHsp40 yeast,Y pestis TopoI,PrP 5UTR inh
O=P(c1ccccc1)(c1ccccc1)c1nc(-c2ccccc2)oc1N1CCOCC1,0,-7,-13,1,58*,-2
COc1ccccc1C(=O)NNC(=S)NC(=O)c1cc(OC)c(OC)c(OC)c1,1,2,-2,62*,8,-9
O=C(COC(=O)CNS(=O)(=O)c1ccc2ccccc2c1)Nc1ccccc1Sc1ccccc1,-5,1,-5,1,62*,-10
COC(=O)C1=C(C)N(C)C(=NCc2cccc(C(F)(F)F)c2)NC1c1ccccc1 (stereo not drawn),·,-11,-4,·,·,·
O=C(O)C1Nc2c(O)cc(Cl)c([N+](=O)[O-])c2C2C=CCC12 (stereo not drawn),-3,-2,35*,-1,-45,-25
CCCCCCCCN1C(=O)[C@@H](CC(=O)NCc2ccc(OC)c(OC)c2)C[C@@]2(C(=O)OC)C1=C[C@H](COCc1ccccc1)O[C@@H]2C,·,9,9,·,·,·
COc1ccc(O)c(C(=O)CC(=O)c2ccccc2C)c1,1,11,-6,314*,-10,-82
CCOC(=O)Cc1csc(NC(=O)CC(C)(C)C)n1,5,6,30*,-1,0,-28
NC1=CC(=O)C(=O)c2ccccc21,·,-1,20,1,-15,-26
Cc1cc(N/N=C/c2ccc(F)cc2)nc(-n2nc(C)cc2C)n1,-8,6,0,·,17,·
CCn1nnnc1NCc1ccc(SC)cc1,2,7,6,39*,1,-15
COc1cc2c(cc1NC(=O)C(C)Sc1ccc(NC(C)=O)cc1)oc1ccccc12 (stereo not drawn),-5,22,25,33*,20,-11
COc1ccc(NS(=O)(=O)c2ccc(NC(=O)c3ccc(CN4CCOCC4)cc3)cc2)cc1,6,12,1,50*,0,-13
Cc1cc(C)nc(NC(=S)N2CCN(c3ncc(C(F)(F)F)cc3Cl)CC2)c1,·,9,·,·,·,·
COC(=O)C1=C(C)N(C)C(=NCc2ccc3c(c2)OCO3)NC1c1cccc(C(F)(F)F)c1 (stereo not drawn),·,-15,6,·,·,·
CCC(=O)c1c(O)n(C2CCCCCC2)c(=O)[nH]c1=O,4,1,-6,81*,-4,-21
Cc1cc(C)c(S(=O)(=O)/N=C2/C=C(Sc3ncn[nH]3)C(=O)c3ccccc32)cc1C,·,-9,118*,2,-10,-17
O=C(N/N=C/C(Cl)=C/c1ccc([N+](=O)[O-])cc1)C(=O)Nc1ccccc1C(=O)O,-1,1,17,2,-5,-10
CC(=O)Nc1ccc(SCC(=O)c2c(N)n(Cc3ccccc3)c(=O)n(C)c2=O)cc1,2,1,7,0,6,-9
CCOc1ccc(OCC(=O)Nc2ccccc2C(F)(F)F)cc1,-2,-2,12,0,10,-28
Cc1nc2c(Br)c3nc(C(F)(F)F)[nH]c3c(Br)c2[nH]1,-12,·,·,3,9,-12
O=[N+]([O-])c1ccc(S(=O)(=O)c2ccccc2)nc1,5,24,11,289*,7,-7
CC1CCCCC1N(C)C1CCN(C(=O)CNC(=O)/C=C/c2cccc(Cl)c2)CC1 (stereo not drawn),90*,-24,7,0,2,-2
COc1ccc(CN2CCN(Cc3ccco3)CC2)cc1,-7,4,11,1,3,-5
COc1ccc(N=N/C(=C\O)C(=O)c2cccs2)cc1,5,5,5,478*,21,-17
SMILES,BJeLR lethal,PrPC surface inh,CCHFV vOTU inh,PfHsp40 yeast,Y pestis TopoI,PrP 5UTR inh
N#CC1CCN(c2nc(-c3ccc(Br)cc3)cs2)CC1,·,2,·,·,·,·
COc1cccc(CNC(=O)Cn2c(-c3ccccc3)cc(C(C)=O)c2C)c1OC,·,8,6,·,·,·
COc1cccc(C(C)=C2SC(=S)NC2=O)c1,·,-8,25,83*,1,6
Clc1ccc(C2=Nc3cc(Cl)ccc3OC2)cc1,1,-1,16,1,-7,-69
COc1ccc(N(C(=O)CCl)C(C(=O)NCCc2ccccc2)c2cccs2)cc1Cl (stereo not drawn),139*,-13,12,2,21,-13
CCC(=O)NC(c1cccs1)c1ccc2cccnc2c1O (stereo not drawn),19,20,0,1,7,30
CC(CNC(=O)COc1ccccc1)OC(=O)Nc1ccc(Cl)c(Cl)c1 (stereo not drawn),3,-4,8,200*,9,-1
Cc1ccc(CNC(=O)c2ccc(Cn3nc(C)c(Cl)c3C)o2)cc1,-4,0,-1,154*,32,-16
O=C1C(=O)N(CCN2CCOCC2)C(c2ccccn2)/C1=C(/O)c1ccc(F)cc1 (stereo not drawn),3,-10,1,55*,-5,-20
COc1ccc(-c2sc3ccccc3c2-c2ccc(OCCN(C)C)cc2)cc1,·,-1,4,19,-20,-4
CSCCC1NC(=O)N(CC(=O)N2CCc3ccccc3C2)C1=O (stereo not drawn),·,-4,18,50*,2,-7
CCCCN1CCN(C(=O)c2cn(C(C)c3ccccc3)nn2)CC1 (stereo not drawn),·,12,11,·,·,·
CC(C)N(c1cc(=O)nc2ccccn12)C(C)C,·,-1,5,·,·,·
CC1CCN(c2c3c(nc4ncnn24)CCCC3)CC1,·,8,8,·,·,·
COc1cccc(CNC(=O)Cn2c(-c3ccccc3)cc(C(C)=O)c2C)c1,·,-3,1,·,·,·
COc1ccc(C=O)cc1OS(=O)(=O)c1ccc(NC(C)=O)cc1,-4,7,-6,42*,-2,-4
OC(c1cc(-c2ccc(Cl)cc2)nc2ccccc12)C1CCCCN1 (stereo not drawn),126*,-9,6,-2,-4,-17
O=C(O)[C@H]1CCCC[C@H]1C(=O)Nc1ccc(S(=O)(=O)N2CCCCC2)cc1,4,-2,9,0,5,-19
O=C(NCCc1ccccc1)OCc1cn(Cc2cc(F)cc(F)c2)nn1,·,13,0,·,·,·
CCOCCCNC(=O)C1CCN(S(=O)(=O)c2cc3c(cc2Br)CCN3C(=O)CC)CC1,·,0,-2,·,·,·
COc1ccc(NS(=O)(=O)c2cc(N=Nc3c(O)[nH]c(=O)[nH]c3=O)ccc2OC)cc1Br,·,-11,15,·,-10,·
CCCCOCCCNC(=O)C[C@H]1C[C@@]2(C(=O)OC)C(=C[C@H](C(C)C)O[C@@H]2C2CC2)N(Cc2cccc3ccccc23)C1=O,·,-4,23,·,·,·
COc1cccc(NC=C2C(=O)OC3(CCCCC3)OC2=O)c1,-2,-1,7,314*,6,-13
CCCC(=O)OC12CCCN(C1)/C(=C/c1ccc(C#N)cc1)C2 (stereo not drawn),·,-2,-2,·,·,·
O=[N+]([O-])c1cc2oc3c(c2c(C=NCc2ccccc2)c1O)CCCC3,-7,-14,1,230*,3,-11
C[C@H](C[C@H](O)[C@H]1OC1(C)C)C1=C2C[C@H](O)C3[C@@]4(C)CCC(=O)C(C)(C)C4CC[C@]3(C)[C@@]2(C)CC1 (stereo partly drawn),·,-1,17,40*,16,-4
